Results as given in PubChem BioAssay (NCI).
About 83,000 compounds went through this panel and 20% of them were active in at least one assay; those are over-represented in the sample as a whole.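 Percent growth is the endpoint: 0 to 100 indicates growth inhibition (40 means 60% inhibition), 0 means no net growth, and negative values indicate cell death.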 The source made the active and inactive calls. Rule for the calls: active = growth percent below 10; inactive = the rest.

How the values were obtained:
Assay in all cases: NCI-60 one-dose screen, 48 h (100 = growth as untreated, 0 = no growth, -100 = all killed)
Details in all cases: 10 µM unless noted
NCI-H23 lung = tested on: NCI-H23 lung
NCI-H226 lung = tested on: NCI-H226 lung
NCI-H322M lung = tested on: NCI-H322M lung
HOP-62 NSCLC = tested on: HOP-62 NSCLC
NCI-H460 lung = tested on: NCI-H460 lung
HOP-92 NSCLC = tested on: HOP-92 NSCLC
NCI-H522 lung = tested on: NCI-H522 lung
A549/ATCC NSCLC = tested on: A549/ATCC NSCLC
786-0 renal = tested on: 786-0 renal
COLO 205 colon = tested on: COLO 205 colon
DU-145 prostate = tested on: DU-145 prostate
K-562 leukemia = tested on: K-562 leukemia
MALME-3M melanoma = tested on: MALME-3M melanoma
MDA-MB-231 breast = tested on: MDA-MB-231 breast
RXF 393 renal = tested on: RXF 393 renal
SF-268 CNS = tested on: SF-268 CNS
SF-295 CNS = tested on: SF-295 CNS
SF-539 CNS = tested on: SF-539 CNS
UACC-257 melanoma = tested on: UACC-257 melanoma
M14 melanoma = tested on: M14 melanoma

Measured: growth

N#Cc1c(-c2ccc(Cl)cc2)nc(NN=Cc2ccc[nH]2)nc1N1CCOCC1
active: NCI-H522 lung 8.32%
inactive: NCI-H23 lung 92.4% | NCI-H226 lung 61.8% | NCI-H322M lung 95.4% | HOP-62 NSCLC 41.6% | NCI-H460 lung 36.7% | HOP-92 NSCLC 68.9% | A549/ATCC NSCLC 54.4% | 786-0 renal 23.9% | COLO 205 colon 81.6% | DU-145 prostate 84.2% | K-562 leukemia 44.2% | MALME-3M melanoma 88.9% | MDA-MB-231 breast 79.7% | RXF 393 renal 63.1% | SF-268 CNS 46.2% | SF-295 CNS 58.4% | SF-539 CNS 33.4% | UACC-257 melanoma 101% | M14 melanoma 105%

COC(=O)[C@@]12CC=C(C)[C@]3(C[C@H](c4ccoc4)OC3=O)[C@H]1C=C[C@@H](O)[C@@]2(O)C(=O)OC
inactive: NCI-H23 lung 100% | NCI-H226 lung 116% | NCI-H322M lung 88.7% | HOP-62 NSCLC 91.3% | NCI-H460 lung 111% | HOP-92 NSCLC 102% | NCI-H522 lung 66.3% | A549/ATCC NSCLC 84.9% | 786-0 renal 97.4% | COLO 205 colon 110% | DU-145 prostate 98.3% | K-562 leukemia 94.1% | MALME-3M melanoma 104% | MDA-MB-231 breast 110% | RXF 393 renal 114% | SF-268 CNS 98.1% | SF-295 CNS 96.4% | SF-539 CNS 98.7% | UACC-257 melanoma 82.1% | M14 melanoma 101%

O=C(/C=C/C12c3ccccc3C(c3ccccc31)C1C(=O)NC(=O)C12)c1ccc(I)cc1 (stereo not given)
inactive: NCI-H23 lung 59.3% | NCI-H226 lung 88.8% | NCI-H322M lung 65.1% | HOP-62 NSCLC 69.3% | NCI-H460 lung 44.8% | HOP-92 NSCLC 63.7% | NCI-H522 lung 55% | A549/ATCC NSCLC 71.9% | 786-0 renal 64.6% | COLO 205 colon 78.8% | DU-145 prostate 43.2% | K-562 leukemia 24.8% | MALME-3M melanoma 86.1% | MDA-MB-231 breast 64% | RXF 393 renal 46% | SF-268 CNS 49.8% | SF-295 CNS 78.5% | SF-539 CNS 83.3% | UACC-257 melanoma 60.5% | M14 melanoma 74%

COC1C(O)CC(OC2CC(OC3CC(O[C@@H]4C(=O)c5c(cc6cc(OC7CC(OC8CC(O)C(O)C(C)O8)C(O)C(C)O7)c(C)c(O)c6c5O)CC4[C@H](OC)C(=O)O)OC(C)C3O)OC(C)C2O)OC1C (stereo not given in full)
active: NCI-H23 lung 6.6% | NCI-H226 lung -36.1% | HOP-62 NSCLC 1.26% | NCI-H522 lung -13.7% | A549/ATCC NSCLC 8.44% | RXF 393 renal -45.7% | SF-539 CNS 5.86% | UACC-257 melanoma -8.56%
inactive: NCI-H322M lung 14.5% | NCI-H460 lung 13.5% | HOP-92 NSCLC 20.4% | 786-0 renal 34.7% | COLO 205 colon 14.7% | DU-145 prostate 22.3% | K-562 leukemia 21.2% | MALME-3M melanoma 13.9% | MDA-MB-231 breast 48.4% | SF-268 CNS 28.4% | SF-295 CNS 10.9% | M14 melanoma 35.4%

CCn1cc(C(=O)O)c(=O)c2cc(F)c(N3CCN(CC(=O)Nc4ccccc4)C(C)C3)c(F)c21 (stereo not given)
inactive: NCI-H23 lung 91.3% | NCI-H226 lung 100% | NCI-H322M lung 85.7% | HOP-62 NSCLC 101% | NCI-H460 lung 99.2% | HOP-92 NSCLC 97% | NCI-H522 lung 92.5% | A549/ATCC NSCLC 97.9% | 786-0 renal 92.5% | COLO 205 colon 106% | DU-145 prostate 104% | K-562 leukemia 87.1% | MALME-3M melanoma 97.9% | MDA-MB-231 breast 87.1% | RXF 393 renal 101% | SF-268 CNS 93.7% | SF-295 CNS 95.3% | SF-539 CNS 99.1% | UACC-257 melanoma 102% | M14 melanoma 105%

Cc1ccc(OCCOCCOCCOc2ccc(C)n(O)c2=S)c(=S)n1O
inactive: NCI-H23 lung 44.9% | NCI-H226 lung 29% | NCI-H322M lung 40.6% | HOP-62 NSCLC 30.3% | NCI-H460 lung 17.3% | HOP-92 NSCLC 81.1% | NCI-H522 lung 22.5% | A549/ATCC NSCLC 29.9% | 786-0 renal 40.9% | DU-145 prostate 50.5% | K-562 leukemia 18.9% | MALME-3M melanoma 47% | MDA-MB-231 breast 28.3% | RXF 393 renal 66% | SF-268 CNS 29% | SF-295 CNS 29.1% | SF-539 CNS 45.8% | UACC-257 melanoma 68.4% | M14 melanoma 36%
active: COLO 205 colon 7.96%

Oc1nc(NCc2ccccc2)sc1/C=C1\C=Nc2ncccc21
inactive: NCI-H23 lung 51.9% | NCI-H226 lung 62.3% | NCI-H322M lung 61.9% | HOP-62 NSCLC 56.1% | NCI-H460 lung 81.9% | HOP-92 NSCLC 28.8% | NCI-H522 lung 35.2% | A549/ATCC NSCLC 76.9% | 786-0 renal 62.8% | COLO 205 colon 34.2% | DU-145 prostate 56.5% | K-562 leukemia 80.7% | MALME-3M melanoma 129% | MDA-MB-231 breast 83.8% | SF-268 CNS 52.3% | SF-295 CNS 73.7% | SF-539 CNS 23.3% | UACC-257 melanoma 71.3% | M14 melanoma 80.1%
active: RXF 393 renal -14.1%

Nc1ccc(-c2ccncc2)cc1NC(=O)N1CCCC1
inactive: NCI-H23 lung 102% | NCI-H226 lung 98.1% | NCI-H322M lung 92% | HOP-62 NSCLC 86.5% | NCI-H460 lung 100% | HOP-92 NSCLC 104% | NCI-H522 lung 57.4% | A549/ATCC NSCLC 87.7% | 786-0 renal 96.8% | COLO 205 colon 105% | DU-145 prostate 105% | K-562 leukemia 102% | MALME-3M melanoma 69.9% | MDA-MB-231 breast 120% | RXF 393 renal 100% | SF-268 CNS 93.3% | SF-295 CNS 103% | SF-539 CNS 90.1% | UACC-257 melanoma 59.7% | M14 melanoma 94.2%
